Compound activity deposited in PubChem by several laboratories.
PostGolgi yeast: growth inhibition of a yeast mutant, post-Golgi transport screen. actives 0.9% (n = 98,000). post-Golgi transport phenotypic cell assay. inhibition, % at 10 µM;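 also: yeast cells grown in 1536-well plates; yeast grown about 18 h at 30C before absorbance read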
EphB4 antag: EphB4-ephrin-B2 interaction antagonism | P54760 | EphB4 LBD / TNYL-RAW-Alexa532 peptide, fluorescence polarization | inhibition, % at 7 µM | actives 0.15% (n = 97,000);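 active = inhibition above the screen-wide mean inhibition plus 3 SD, cut at about 15% in these data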;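 also: 0% = DMSO wells and 100% = excess unlabeled TNYL-RAW peptide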
PostGolgi ctrl: growth of the yeast control strain, post-Golgi counter-screen. inhibition, % at 10 µM. actives 5% (n = 98,000). efflux-deficient yeast background strain, growth absorbance A615, 16 h
Calb biofilm kill: kills Candida albicans biofilms; C. albicans biofilm + clotrimazole, Alamar Blue; inhibition, % at 6 µM; actives 0.14% (n = 85,000); AID 834;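 active = inhibition above 20%; inactive = inhibition below 20%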;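 also: preformed 24 hr biofilms exposed to compound for 48 hr; 0% = biofilm without compound and 100% = blank killed by clotrimazole plus chlorhexidine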
An asterisk follows results filed as active; nt = not tested or not shown. Rows were chosen to be rich in hits. Some 5.2% of all compounds tested hit in one or more screens of this group. Rule as the data show it, unless noted: active = inhibition above about 30%; inactive = the rest.

SMILES	PostGolgi yeast	EphB4 antag	PostGolgi ctrl	Calb biofilm kill
CC1(C)CC(=O)c2c(n(-c3cccc4ccccc34)ccc2=O)C1	-28	2	6	-2
Nc1ccc(C(=O)Nc2ccco2)cc1	nt	-7	nt	1
O=C(OCCN1C(=O)CCC1=O)c1ccc(S(=O)(=O)N2CCCCC2)cc1	1	-1	16	nt
NC(=O)CSc1nc(N)c2c3c(sc2n1)CCCCC3	6	nt	31*	8
O=C(CSc1nc(C2CC2)nc2ccccc12)N1CCc2ccccc2C1	-6	1	68*	nt
Cc1ccc(Sc2c(C=O)c3ccccc3n2C)cc1	7	2	45*	nt
COc1ccccc1-c1cc(C(F)(F)F)n2ncc(S(=O)(=O)c3ccccc3)c2n1	-5	4	46*	nt
COc1ccc(CSc2nnc(Cc3sc(-c4ccccc4)nc3-c3ccccc3)o2)cc1	-1	9	12	11
c1ccc(N2CCN(c3ccccc3)C2c2ccncc2)cc1	7	0	31*	8
O=c1cc2c(nn1Cc1cccc(Cl)c1)-c1ccccc1CC2	20	9	76*	2
c1ccc(CNn2nnnc2-c2ccccc2)cc1	0	-6	-1	-1
COc1ccccc1-c1cc(C(F)(F)F)nc(NCc2ccco2)n1	-3	1	31*	1
CCOC(=O)c1nnc(-c2ccccc2)nc1Oc1ccccc1Cl	10	4	31*	nt
O=S(=O)(Nc1nc2ccccc2nc1N1CCN(c2ccccn2)CC1)c1ccc(Cl)cc1	-3	4	57*	nt
Cc1oc2c(c1C(=O)NCc1cc(C(=O)O)co1)CCCC2	4	8	0	-1
O=C(Nc1ccc(F)cc1)N(CCCN1CCOCC1)Cc1cc2cc3c(cc2[nH]c1=O)OCO3	8	nt	2	nt
COC(=O)c1cn(CC(=O)N2C(C)CCCC2C)c2ccccc12 (stereo not drawn)	nt	4	nt	-1
CN1CCN(CC(=O)N(Cc2c(C#N)c3ccccc3n2C)c2ccccc2)CC1	1	0	34*	10
O=C(O)CCC(=O)N1CCN(c2nc(-c3ccccc3Cl)c3cc(Br)ccc3n2)CC1	17	16*	8	1
S=c1[nH]ncn1/N=C/c1ccccc1	7	-5	-7	-2
Clc1ccc(C2C3=C(Nc4ncnn42)c2ccccc2CC3)cc1 (stereo not drawn)	4	4	7	-1
O=C(NCCCN1CCCCC1)C1(S(=O)(=O)c2ccc(Cl)cc2)CC1	6	-3	3	nt
COc1ccc(-c2nnc3sc(-c4ccco4)nn23)cc1OC	-2	-13	18	-3
CCn1c(SCC(N)=O)nc2c(c1=O)C1(CCCC1)Cc1ccccc1-2	-10	-1	50*	0
CCOc1ccccc1NC(=O)C1CCN(S(=O)(=O)c2cccc3cccnc23)CC1	-1	nt	6	1
SMILES	PostGolgi yeast	EphB4 antag	PostGolgi ctrl	Calb biofilm kill
Cc1ccc(C2NNC(=O)C2NC(=O)c2ccccc2)cc1 (stereo not drawn)	2	3	-5	nt
COC(=O)C1=C(O)/C(=C\c2ccc(O)c(OC)c2)N=C1C	-8	7	12	2
CCOc1ccc(C(=O)CN2CCN(S(=O)(=O)c3ccc(Cl)cc3)CC2)cc1	1	3	32*	6
CCN(Cc1ccccc1)C(=O)CCc1nc(-c2ccc(C)cc2)no1	-4	2	42*	3
CC(CCc1ccco1)NC(=O)c1cc2c(-c3ccccc3F)nn(C)c2s1 (stereo not drawn)	-5	2	10	12
O=C(NCC(c1cccnc1)N1CCN(c2ccccc2F)CC1)c1ccccc1 (stereo not drawn)	10	nt	3	7
Cc1c(NC(=O)Cn2cnc3c(=O)n(C)c(=O)n(C)c32)cccc1-c1nc2ccccc2o1	nt	-6	nt	-4
Clc1ccc(-c2nnnn2-c2ccc(Cl)c(Cl)c2)cc1Cl	18	0	14	5
CCCN(CCC)C(=O)CC(c1ccccc1)c1cc(Br)ccc1O (stereo not drawn)	-5	1	47*	4
CCOc1ccc2c(c1)C(c1ccccc1)=NNC(c1ccccc1)=N2	nt	2	nt	0
Cc1nnc(NC(=O)CSc2nccn2C)s1	nt	71*	nt	9
Cc1nn(CC#N)c(=O)n1-c1ccc(F)cc1	-4	5	0	-2
CCn1c2ccccc2c2cc(/C=N/NC(=O)c3cccc(C)c3)ccc21	-2	0	34*	nt
CCC(=C(c1ccc(OC)cc1)c1ccc(OC)cc1)c1cn(CC(O)CN2CCN(C)CC2)c2ccccc12 (stereo not drawn)	28	8	91*	-2
Cc1scc(C(=O)Nn2cnnc2)c1-c1ccccc1	-10	-5	33*	8
Cc1cccc(-n2ccnc2SCC(=O)Nc2nnc(C)s2)c1	11	2	4	-2
C=C(C)Cn1c(CCNC(=O)CC)nc2ccccc21	4	-6	15	nt
[O-][n+]1onc2c1CCc1nnccc1-2	7	7	23	6
CC(C)c1ccc(C(=O)N(c2ccccn2)C(C)c2ccco2)cc1 (stereo not drawn)	4	-3	5	3
Cc1ccc(S(=O)(=O)c2nc(NCc3ccc4c(c3)OCO4)sc2Cl)cc1	-10	5	48*	nt
COc1ccc(OC)c(C2=NOC(C(=O)NCc3ccco3)C2)c1 (stereo not drawn)	-9	1	11	0
O=C(N/N=C/c1cn(-c2ccccc2)nc1-c1ccc(F)cc1)c1ccc2c(c1)OCO2	12	1	12	nt
Cc1cc(C)c(S(=O)(=O)N2CCN(C)CC2)c(C)c1	12	9	3	10
O=C(Nn1cnnc1)c1csc2ccccc12	-14	5	-7	7
CCCC(c1nnnn1CC1CCCO1)N1CCN(c2nc3ccccc3s2)CC1 (stereo not drawn)	nt	-6	nt	-3
SMILES	PostGolgi yeast	EphB4 antag	PostGolgi ctrl	Calb biofilm kill
CCOc1cccc(SCc2noc(C(=O)NCC3CCCO3)c2C(=O)O)c1 (stereo not drawn)	17	4	-4	nt
CCCCNC(=O)Nc1ccccn1	4	-8	33*	0
CCc1nc(SCc2nc3ccccc3[nH]2)c2oc3ccccc3c2n1	1	-6	69*	6
O=C(Cn1nnc(-c2cccc(C(F)(F)F)c2)n1)NC1CCCC1	8	nt	5	3
Cc1cc(C)cc(-c2nc(-c3ccncc3)no2)c1	-13	-2	8	21*
Cc1ccc2nc(NC(=O)CCNS(=O)(=O)c3cccs3)sc2c1	14	nt	36*	3
Cc1nc2sccn2c1-c1nc(C2CC2)c(C(=O)c2ccc3c(c2)NC(=O)CO3)s1	nt	nt	nt	13
COc1ccc(OC)c(NC(=O)Cn2cc(C#N)c3cc(Br)ccc32)c1	4	4	26	5
CCc1nc(SCCO)c2oc3ccccc3c2n1	19	-5	5	7
CN(CC(=O)O/N=C(\N)c1cccc([N+](=O)[O-])c1)S(=O)(=O)c1ccccc1	-5	6	15	-1
O=C(CSc1nnnn1-c1cccc2c1CCCC2)N1CCCCC1	nt	-6	nt	9
O=C1c2ccccc2NC(c2c(Cl)cccc2Cl)N1Cc1ccccc1 (stereo not drawn)	65*	1	42*	-4
Cn1nc(C(F)(F)F)c(C#N)c1N1CCN(c2ccccc2)CC1	10	10	72*	11
